Reference: PubChem BioAssay (NCATS)
Inconclusive results are not listed. Entries that show only a call come without a potency. Active and inactive are the calls of the source. Calls follow the shape of the dose curve; as a rule, active = well fitted inhibition curve with a large enough effect; inconclusive = small, poorly fitted or top-dose-only effect; inactive = no such curve, though single readings can be large or run the other way. *1 amine or outer side, *2 acyl side, *3 side chain or, on linkers, in order; H or OH if unused. Where a SMILES comes first, the peptide text is derived from it. Bridges are numbered along the chain shown (N, C = ends). [ ]: non-standard residue; d: D form. The star is where a group is joined. ξ: configuration not given here. X10 = NC1=NCCC(C(N[*:1])C(=O)[*:2])N1; ΔAla(3-NHCONH2) = NC(=O)NC=C(N)C(=O)O; ξβ3hOrn = NCCCC(N)CC(=O)*; Dap = NC[CH](N)C(=O)O

Assay: Primary qHTS for inhibitors of nuclear receptor binding SET domain protein 2 (NSD2) in an RCH-ACV wild type WT cells (2C) (AID 1645877); also: nearly all actives have a fitted effect of over 70% in size
Settings: RCH-ACV (leukaemia line) NSD2 WT (2C) viability, CellTiter-Glo, 72 h; series mostly up to 44.9 µM
Potency is read from the fitted curve at half-maximal effect.

**Q.** With `NCCCC(N)CC(=O)NCC1NC(=O)C(CO)NC(=O)C(N)CNC(=O)C(C2CCN=C(N)N2)NC(=O)C(=CNC(N)=O)NC1=O` (stereo not drawn) (H-[Dap]S[Dap](ξβ3hOrn)[ΔAla(3-NHCONH2)][X10]; lactam 1-C; configuration not given here) as the molecule, how does the outcome read?
**A.** inactive [at 0.588 µM]

**Q.** For `CN1CC(=O)N2[C@H](c3ccc4c(c3)OCO4)c3[nH]c4ccccc4c3C[C@@H]2C1=O`, which Potency is on record?
**A.** inactive

**Q.** Which Potency does the source give for `O=C(NN1CCCC1)NS(=O)(=O)c1ccc(Cl)cc1` here?
**A.** inactive

**Q.** With `O=c1[nH]c2ccccc2c(=O)n1CCCl` as the molecule, how does the Potency read?
**A.** inactive

**Q.** With `C[C@@H]1CCC[C@H](C)N1CCCC(O)(c1ccccc1)c1ccccn1` (stereo not given in full) as the molecule, how does the Potency read?
**A.** inactive

**Q.** With `O=C(O)Cn1cnnn1` as the molecule, how does the Potency read?
**A.** inactive

**Q.** With `Cc1coc2ccccc2c1=O` as the molecule, how does the Potency read?
**A.** inactive

**Q.** Which Potency does the source give for `O=C(OCC(COC(=O)c1cccnc1)(COC(=O)c1cccnc1)COC(=O)c1cccnc1)c1cccnc1` here?
**A.** inactive

**Q.** Which Potency does the source give for `Cc1[nH]cnc1-c1ccc(Cl)cc1` here?
**A.** inactive

**Q.** Which Potency does the source give for `COC(=O)c1ccc(NC(C)=O)cc1OC` here?
**A.** inactive

**Q.** For `CO/N=C(\C(=O)O)c1csc(NC(=O)CCl)n1`, which Potency is on record?
**A.** inactive

**Q.** For `O=C(c1ccco1)N1CCNCC1`, which Potency is on record?
**A.** inactive

**Q.** For `Cc1ncc(CO)c(CO)c1O`, which Potency is on record?
**A.** inactive

**Q.** Which Potency does the source give for `CCN1CCCC1CN` (stereo not given) here?
**A.** inactive

**Q.** With `CN1C(=O)CC(C)(c2ccccc2)C1=O` (stereo not given) as the molecule, how does the Potency read?
**A.** inactive

**Q.** Which Potency does the source give for `COc1ccc2c(c1)CCCC2=O` here?
**A.** inactive

**Q.** Which Potency does the source give for `Nc1ncnc2c1ncn2Cc1c(F)cccc1Cl` here?
**A.** inactive

**Q.** With `CC(=O)Oc1ccc(C2(c3ccc(OC(C)=O)cc3)Oc3ccccc3NC2=O)cc1` as the molecule, how does the Potency read?
**A.** 10.3 µM (active)

**Q.** Which Potency does the source give for `Cc1cccc(OCC(O)CNC(C)(C)C)c1C` (stereo not given) here?
**A.** inactive

**Q.** For `CCCCOC(=O)CCCCCCCCC(=O)OCCCC`, which Potency is on record?
**A.** inactive

**Q.** Which Potency does the source give for `CC(=O)[C@@]1(O)CC[C@H]2[C@@H]3C[C@H](C)C4=CC(=O)CC[C@]4(C)[C@H]3CC[C@@]21C` here?
**A.** 15 µM (active)

**Q.** For `O=C(CCCl)NCCc1ccccc1`, which Potency is on record?
**A.** inactive

**Q.** For `CCCCOCCOC(=O)c1cccnc1`, which Potency is on record?
**A.** inactive

**Q.** For `O=C(O)Cc1ccccc1Oc1ccc(Cl)cc1Cl`, which Potency is on record?
**A.** inactive

**Q.** For `CN(C)CCN1CCN(c2cccc(Cl)c2)C1=O`, which Potency is on record?
**A.** inactive

**Q.** With `N[C@@H](Cc1cc(I)c(O)c(I)c1)C(=O)O` as the molecule, how does the Potency read?
**A.** inactive

**Q.** For `CCCCCCCCCCCCCCCCCCNC(=O)OC1CCN(C(=O)OC[C@H](COC(=O)N(Cc2cccc[n+]2CC)C(=O)c2ccccc2OC)OC)CC1`, which Potency is on record?
**A.** 2.66 µM (active)

**Q.** With `Cc1ccccc1C(=O)N1CC/C(=N\OS(=O)(=O)O)c2ccc(Cl)cc21` as the molecule, how does the Potency read?
**A.** inactive

**Q.** With `CCC(C(=O)NC(=O)NC(C)=O)c1ccccc1` (stereo not given) as the molecule, how does the Potency read?
**A.** inactive

**Q.** Which Potency does the source give for `CN(C)CCCOC1(Cc2ccccc2)CCCCCC1` here?
**A.** inactive

**Q.** With `Brc1ccc([C@H]2CN3CCSC3=N2)cc1` as the molecule, how does the Potency read?
**A.** inactive

**Q.** Which Potency does the source give for `CC(=O)N(CC(O)CO)c1c(I)c(C(=O)NCCO)c(I)c(C(=O)NCC(O)CO)c1I` (stereo not given) here?
**A.** inactive

**Q.** With `O=C1CC[C@H](C(=O)N2CCCCC2)N1` as the molecule, how does the Potency read?
**A.** inactive

**Q.** For `O=C1NC(c2ccccc2)(c2ccccc2)C(=O)N1COP(=O)(O)O`, which Potency is on record?
**A.** inactive

**Q.** Which Potency does the source give for `O=S(=O)(O)c1ccc2nc(-c3ccccc3)[nH]c2c1` here?
**A.** inactive

**Q.** With `Cc1oc(=O)oc1COC(=O)[C@@H]1N2C(=O)[C@@H](NC(=O)[C@H](N)c3ccccc3)[C@H]2SC1(C)C` as the molecule, how does the Potency read?
**A.** inactive

**Q.** With `Nc1ccc2c(c1)CN1C(=O)c3ccccc3C1=N2` as the molecule, how does the Potency read?
**A.** 8.2 µM (active)

**Q.** Which Potency does the source give for `CCOC(=O)C(=O)CCCCCCl` here?
**A.** inactive

**Q.** With `CC(=O)N[C@@H](CO)C(=O)N[C@@H](CC(=O)O)C(=O)N[C@@H](CCCCN)C(=O)N1CCC[C@H]1C(=O)O` (Ac-SDKP-OH) as the molecule, how does the Potency read?
**A.** inactive

**Q.** Which Potency does the source give for `C[C@@]12CCC[C@H]1[C@@H]1CC[C@H]3C[C@@H](O)CC[C@]3(C)[C@H]1CC2` here?
**A.** inactive
